Where “and” joins values, the source holds several entries; their conditions need not be identical. Equal values may be shown once. Inconclusive results are not listed. Where a call stands in place of a potency, no number is given. Where a structure was tested more than once in an assay, its records may differ in their call. Calls of active or inactive are those of the source. Unless noted, calls come from the whole dose curve; as a rule, active = well fitted curve in the direction sought with a large enough effect in the repeat runs; inconclusive = weak or mixed curves; inactive = no such curve, though single readings can be large; an effect the other way counts as inactive or inconclusive.
What was measured:
[1] = qHTS assay to identify aromatase inhibitors - cell viability counter screen (AID 743084);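 note: cells stimulated with testosterone during compound exposure; nearly all actives have a fitted effect of over 55% in size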; note: potency is the fitted concentration of half-maximal effect
[2] = target: Aryl hydrocarbon receptor (Homo sapiens) (UniProt P35869); assay: qHTS assay to identify small molecule that activate the aryl hydrocarbon receptor (AhR) signaling pathway (AID 743085); note: nearly all actives have a fitted effect of over 15% in size; note: potency is the fitted concentration of half-maximal effect;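 for activation: HG2L7.5c1 human HepG2 liver cells with stably integrated DRE-driven firefly reporter; series mostly up to about 70 µM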
Chain of Aryl hydrocarbon receptor (Homo sapiens) (P35869 whole entry, looked up): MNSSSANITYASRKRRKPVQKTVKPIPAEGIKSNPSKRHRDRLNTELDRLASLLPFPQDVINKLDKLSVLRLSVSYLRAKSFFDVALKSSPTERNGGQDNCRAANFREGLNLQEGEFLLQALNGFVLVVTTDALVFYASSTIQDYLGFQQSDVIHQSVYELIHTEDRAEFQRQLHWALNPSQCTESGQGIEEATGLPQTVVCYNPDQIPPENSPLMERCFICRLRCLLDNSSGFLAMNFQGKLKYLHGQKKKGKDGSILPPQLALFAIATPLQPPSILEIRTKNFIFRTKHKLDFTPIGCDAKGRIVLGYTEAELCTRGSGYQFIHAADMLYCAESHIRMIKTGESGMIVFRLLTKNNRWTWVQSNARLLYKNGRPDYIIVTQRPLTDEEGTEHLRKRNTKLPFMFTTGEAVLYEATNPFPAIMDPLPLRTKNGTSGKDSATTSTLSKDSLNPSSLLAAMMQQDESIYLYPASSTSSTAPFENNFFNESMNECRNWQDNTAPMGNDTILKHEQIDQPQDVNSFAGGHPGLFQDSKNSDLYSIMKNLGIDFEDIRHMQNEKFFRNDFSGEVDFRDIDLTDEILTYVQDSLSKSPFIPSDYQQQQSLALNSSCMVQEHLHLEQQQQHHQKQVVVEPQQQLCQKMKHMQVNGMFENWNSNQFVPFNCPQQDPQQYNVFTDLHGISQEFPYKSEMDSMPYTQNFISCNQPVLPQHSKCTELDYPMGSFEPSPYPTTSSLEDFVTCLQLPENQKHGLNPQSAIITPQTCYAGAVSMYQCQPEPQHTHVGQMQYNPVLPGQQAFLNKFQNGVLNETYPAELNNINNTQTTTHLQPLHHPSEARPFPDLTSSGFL
Summary of the method: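 Reporter assay in engineered HepG2 line HG2L7.5c1, whose plasmid carries twenty dioxin responsive elements upstream of firefly luciferase. Treatment lasted 24 h at 37C; ONE-Glo luminescence gauged induction.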

[3] = qHTS assay to identify small molecule that activate the aryl hydrocarbon receptor (AhR) signaling pathway - cell viability counter screen (AID 743086); note: nearly all actives have a fitted effect of over 45% in size; note: potency is the fitted concentration of half-maximal effect
Summary of the method: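 Cytotoxicity counter screen: CellTiter-Fluor signal (30 min, 37 C) in 4000 HepG2 cells/well carrying the DRE-luciferase reporter, following 24 h compound exposure at 37 C.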

[4] = target: Peroxisome proliferator-activated receptor gamma (Homo sapiens) (UniProt P37231); assay: qHTS assay to identify small molecule agonists of the peroxisome proliferator-activated receptor gamma (PPARg) signaling pathway (AID 743094; active = well fitted activation curve with a large enough effect in the signal ratio in the repeat runs, not every such curve was filed as active; the % refers to the signal ratio)
Chain of Peroxisome proliferator-activated receptor gamma (Homo sapiens) (P37231 whole entry, looked up): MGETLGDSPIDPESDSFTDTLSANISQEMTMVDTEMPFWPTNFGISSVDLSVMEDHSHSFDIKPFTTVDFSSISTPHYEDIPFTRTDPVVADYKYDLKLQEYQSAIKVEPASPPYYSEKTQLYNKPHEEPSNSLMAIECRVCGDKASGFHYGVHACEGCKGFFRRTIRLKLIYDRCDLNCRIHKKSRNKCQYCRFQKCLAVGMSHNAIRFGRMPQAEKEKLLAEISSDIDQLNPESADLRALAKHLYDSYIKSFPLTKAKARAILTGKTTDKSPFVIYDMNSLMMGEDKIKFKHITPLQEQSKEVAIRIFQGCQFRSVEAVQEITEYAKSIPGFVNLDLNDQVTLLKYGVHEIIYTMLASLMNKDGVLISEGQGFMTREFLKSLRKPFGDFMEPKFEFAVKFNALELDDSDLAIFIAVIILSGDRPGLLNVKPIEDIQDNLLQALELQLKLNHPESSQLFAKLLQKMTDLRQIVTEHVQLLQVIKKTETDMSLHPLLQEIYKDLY
Summary of the method: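 Reporter activation was scored by fluorescence of cleaved LiveBLAzer B/G substrate (1 h, room temperature) in PPARg-bla HEK293H cells previously treated 17 h at 37C with DMSO-dissolved compounds.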

[5] = target: Peroxisome proliferator-activated receptor gamma (Homo sapiens) (UniProt P37231); assay: qHTS assay to identify small molecule antagonists of the peroxisome proliferator-activated receptor gamma (PPARg) signaling pathway (AID 743191; calls by dose curve; note: nearly all actives have a fitted effect of over 30% in size; note: potency is the fitted concentration of half-maximal effect)
Summary of the method: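 Beta-lactamase reporter under UAS control in HEK293H PPARg-bla cells; compound treatment 17 h at 37C. Read-out: fluorescence intensity after 1 h room-temperature incubation with LiveBLAzer B/G FRET substrate.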

[6] = qHTS assay to identify small molecule antagonists of the peroxisome proliferator-activated receptor gamma (PPARg) signaling pathway - cell viability counter screen (AID 743194); conditions: Potency: co-treated with 50 nM rosiglitazone unless noted; note: nearly all actives have a fitted effect of over 55% in size
Summary of the method: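 Viability was measured as CellTiter-Glo luminescence in GeneBLAzer PPARg UAS-bla HEK293H cells. These cells had been exposed 17 h at 37 C to compounds together with rosiglitazone at 50 nM final, with the beta-lactamase readout taken in the same wells.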

[7] = qHTS assay for small molecule agonists of the antioxidant response element (ARE) signaling pathway (AID 743202; active = well fitted activation curve with a large enough effect in the signal ratio in the repeat runs, not every such curve was filed as active; the % refers to the signal ratio; note: potency is the fitted concentration of half-maximal effect)
Summary of the method: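 Beta-lactamase reporter activity, read as fluorescence intensity, reflects ARE/Nrf2 pathway induction in HepG2 cells after 16 h compound exposure at 37 C; substrate loading was 2 h at room temperature.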

[8] = qHTS assay for small molecule agonists of the antioxidant response element (ARE) signaling pathway - cell viability counter screen (AID 743203; calls by dose curve; note: nearly all actives have a fitted effect of over 55% in size)
Summary of the method: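 Viability counter screen: stably transfected ARE-bla HepG2 line, 16 hrs compound exposure at 37C/5% CO2, ATP-based CellTiter-Glo luminescence measured in the reporter wells.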

[9] = qHTS assay for small molecule activators of the heat shock response signaling pathway - cell viability counter screen (AID 743209); note: nearly all actives have a fitted effect of over 50% in size
Summary of the method: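 Viability of HSE-bla HeLa cells is measured with CellTiter-Glo in the wells already used for the reporter read. Compound exposure lasts 5 h at 37 C, and luminescence is read after 30 min at room temperature.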

[10] = qHTS assay for small molecule activators of the heat shock response signaling pathway (AID 743210; active = well fitted activation curve with a large enough effect in the signal ratio in the repeat runs, with a control signal flat, not every such curve was filed as active; the % refers to the signal ratio;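 note: HeLa cells with beta-lactamase reporter driven by heat shock elements; series mostly up to about 63 µM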)
Summary of the method: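 Fluorescence from a cleaved B/G FRET substrate (2.5 h, room temp) reports HSE-driven beta-lactamase in HeLa cells treated 5 h at 37 C with DMSO-dissolved compounds.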

Structure (SMILES)	Potency [1]	Potency [2]	Potency [3]	Potency [4]	Potency [5]	Potency [6]	Potency [7]	Potency [8]	Potency [9]	Potency [10]
O=C(NC(=O)c1c(F)cccc1F)Nc1ccc(Cl)cc1	inactive	97.1 nM (active) and 611 nM (active)	inactive	inactive	inactive	inactive	inactive	inactive	inactive	inactive
C#C[C@]1(O)CC[C@H]2[C@@H]3CCC4=CC(=O)CC[C@]4(C)[C@H]3CC[C@@]21C	inactive	inactive	inactive	inactive		inactive	inactive	inactive	inactive	
Cc1ccccc1[N+](=O)[O-]	inactive	inactive	inactive	inactive		inactive	inactive	inactive	inactive	
O=C(O)CC[N+](=O)[O-]	inactive	inactive	inactive	inactive	inactive	inactive	inactive	inactive	inactive	
ClC1C(Cl)C(Cl)C(Cl)C(Cl)C1Cl (centres undefined)	inactive	inactive	inactive	inactive	inactive	inactive	inactive	inactive	inactive	
Nc1cccnc1	inactive	inactive	inactive	inactive	inactive	inactive	inactive	inactive	inactive	
Cc1ccc(OP(=O)(Oc2ccc(C)cc2)Oc2ccc(C)cc2)cc1	inactive	inactive	inactive	inactive		inactive	inactive	inactive	inactive	
OCC(O)CO	inactive	inactive	inactive	inactive	inactive	inactive	inactive	inactive	inactive	inactive
O=[N+]([O-])c1ccc(O)c([N+](=O)[O-])c1	54.7 µM (active)	24.4 µM (active)	38.7 µM (active)	inactive	inactive	inactive	48.8 µM (active)	inactive	inactive	
C=C(C)C(=O)OCC1CO1 (centres undefined)	inactive	inactive	inactive	inactive		inactive	inactive	inactive	inactive	
Oc1cc(Cl)ccc1Cl	inactive	inactive	inactive	inactive	inactive	inactive	inactive	inactive	inactive	inactive
CCC(C)(C)c1ccc(O)cc1	inactive	inactive	inactive	inactive	inactive	inactive	inactive	inactive	inactive	inactive
Clc1nc(Cl)nc(Cl)n1	inactive	inactive	inactive	inactive	inactive	inactive	inactive	inactive	inactive	inactive
CCN(CC)N=O	inactive	inactive	inactive	inactive		inactive	inactive	inactive	inactive	
Oc1ccc(-c2ccccc2)cc1	inactive	inactive	inactive	inactive	30.5 µM (active)	inactive	53.8 µM (active) and 21.7 µM (active)	inactive	inactive	
COP(=O)(OC)OC	inactive	inactive	inactive	inactive	inactive	inactive	inactive	inactive	inactive	
Cc1cccc(N)c1N	inactive	11.8 µM (active) and 43.3 µM (active)	inactive	inactive		inactive	9.36 µM (active) and 17.2 µM (active)	inactive	inactive	
Nc1ccc(Cl)c(Cl)c1	inactive	55.7 µM (active) and 61.1 µM (active)	inactive	inactive		inactive	inactive	inactive	inactive	
CCOP(=S)(OCC)O/N=C(\C#N)c1ccccc1	inactive	10.6 µM (active) and 21.7 µM (active)	inactive	inactive	inactive	inactive	inactive	inactive	inactive	inactive
CCN(CC)C(=O)SCc1ccc(Cl)cc1	inactive	inactive	inactive	inactive		inactive	inactive	inactive	inactive	
Nn1cnnc1	inactive	inactive	inactive	inactive	inactive	inactive	inactive	inactive	inactive	
NCc1cccnc1	inactive	inactive	inactive	inactive		inactive	inactive	inactive	inactive	
CCCCCc1cc(O)cc(O)c1	inactive	61.4 µM (active)	inactive	inactive	24.7 µM (active)	inactive	48.8 µM (active) and 48.6 µM (active)	inactive	inactive	

— PubChem BioAssay (Tox21)
